HP1b chromo inh – inhibitors of HP1-beta chromodomain binding to methylated histone tails. AlphaScreen HP1-beta / biotin-H3K9me3 peptide binding. Potency, µM (highest dose often 114 µM), for the others: at the top dose activity change, negative = inhibition, most hits filed as inhibitors. 390,000 tested, 0.56% active. AID 540317; further: nearly all actives have a fitted effect of over 70% in size
Target sequence (P83916 whole entry, looked up): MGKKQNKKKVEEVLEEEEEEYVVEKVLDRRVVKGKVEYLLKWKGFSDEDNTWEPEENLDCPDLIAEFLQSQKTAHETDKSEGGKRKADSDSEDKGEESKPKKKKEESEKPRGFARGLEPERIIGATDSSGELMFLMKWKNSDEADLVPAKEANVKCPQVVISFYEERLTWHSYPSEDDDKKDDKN
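Compound inhibition of the preformed complex between 50 nM HP1-beta and 50 nM biotinylated H3K9me3 peptide was read by AlphaScreen. Buffer was PBS pH 7.4 with 0.01% Tween-20. Incubations ran 30 min at room temperature, with 10 ug/mL donor/acceptor beads.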
BAZ2B inh – blocks human BAZ2B | Q9UIF8 | AlphaScreen BAZ2B-H3K14Ac peptide displacement | Potency, µM (series often up to 114 µM), inactives show top-dose activity change, negative = inhibition, most hits filed as inhibitors | 360,000 tested, 4.4% active; further: on the % scale 0 is the no-effect control and ±100 the full control effect; nearly all actives have a fitted effect of over 60% in size
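Complex of BAZ2B and biotin-H3K14Ac (50 nM apiece) forms over 30 min at RT, then faces library compounds up to 110 uM for another 30 min; AlphaScreen beads added, 20 min dark incubation, luminescence read.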
G9a inh – inhibitors of human histone lysine methyltransferase G9a. G9a H3K9 monomethylation, AlphaScreen, 2 h. Potency, µM (top dose mostly 102 µM), without a hit: at the top dose activity, negative = inhibition, usual class: inhibitors. 350,000 tested, 8.8% active. AID 504332; further: on the % scale 0 is the no-effect control and ±100 the full control effect; nearly all actives have a fitted effect of over 75% in size
Target sequence (Q96KQ7 913-1193 limits assumed): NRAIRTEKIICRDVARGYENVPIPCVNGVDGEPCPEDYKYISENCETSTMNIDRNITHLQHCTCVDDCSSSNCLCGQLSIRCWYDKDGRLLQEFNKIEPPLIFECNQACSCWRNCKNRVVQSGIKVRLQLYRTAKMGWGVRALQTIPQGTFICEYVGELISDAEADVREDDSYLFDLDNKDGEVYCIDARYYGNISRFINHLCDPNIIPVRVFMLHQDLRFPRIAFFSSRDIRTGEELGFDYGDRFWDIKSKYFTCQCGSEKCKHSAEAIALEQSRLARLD
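G9a (20 nM) was preincubated 15 min with compound, then reacted 2 h at room temperature with 500 nM biotin-H3K9 peptide and 20 µM SAM. Monomethyl-H3K9 detected by AlphaScreen using anti-H3K9me1 antibody.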
L3MBTL1 block – blocks human L3MBTL1; AlphaScreen L3MBTL1–H3K9me1 peptide binding; 230,000 tested, 0.66% active; Q9Y468; Potency, µM (highest dose often 57.1 µM), inactives show at the highest dose activity, negative = inhibition, most hits filed as inhibitors; AID 485360; further: on the % scale 0 is the no-effect control and ±100 the full control effect; nearly all actives have a fitted effect of over 60% in size
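First, the protein-peptide complex forms for 30 min at room temperature (L3MBTL1 50 nM, biotinylated H3K9me1 peptide 75 nM). Next, compounds are pin-transferred and incubated 30 min. Finally, AlphaScreen beads are added and read after 30 min.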
Sfp PPTase inh – Sfp phosphopantetheinyl transferase inhibition | Biochemical Sfp PPTase activity, qHTS | Potency, µM, without a hit: largest response in the series, negative = inhibition, most hits filed as inhibitors | 310,000 tested, 3.5% active | AID 1490;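 further: the enzyme is Sfp with the accession as filed and its product quenches rhodamine fluorescence; 0% = enzyme reaction without inhibitor and -100% = no enzyme wells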
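Sfp 15 nM + cpd, 15 min RT; start w/ rhodamine-CoA 5 uM, BHQ-2-YbbR 12.5 uM (final); 50 mM Hepes pH 7.6, 10 mM MgCl2, 0.01% NP-40, 0.01% BSA; read 525/598 nm at 0 and 30 min.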
JMJD2A Tudor inh – JMJD2A Tudor domain (human) inhibition | O75164 | AlphaScreen JMJD2A-Tudor / H3K4me3 peptide binding | Potency, µM (highest dose often 114 µM), for the others: top-dose activity change, negative = inhibition, hits mostly inhibitors | 390,000 tested, 4.4% active | AID 504339; further: on the % scale 0 is the no-effect control and ±100 the full control effect; nearly all actives have a fitted effect of over 50% in size
Numbers without * were called inactive; [ ] = dose if it differs, or a comment. Hits are enriched below; roughly 12% of the tested compounds scored in any of these assays. The call rests on the fitted dose curve; in most records, active means well fitted curve in the direction sought with a large enough effect; inconclusive means small, poorly fitted or top-dose-only effect, or another doubt; inactive means no such curve, though single readings can be large; an effect the other way counts as inactive or inconclusive. Potency means the concentration at half of the fitted maximal effect.

What do the screens show for `Cc1ccc2c(c1)c1nnc(SCC(=O)Nc3cccc(Cl)c3C)nc1n2CC(=O)O`?
HP1b chromo inh: -17%; BAZ2B inh: 50µM*; G9a inh: inconclusive; L3MBTL1 block: 4%; Sfp PPTase inh: -22%; JMJD2A Tudor inh: inconclusive

How did CC(C)(C)c1cc(C(=O)CCN2CCOCC2)cc(C(C)(C)C)c1O do in these assays?
HP1b chromo inh: 23%; BAZ2B inh: 2%; G9a inh: 50µM*; Sfp PPTase inh: -9%; JMJD2A Tudor inh: -9%

Results for Cc1cc(C2=NNC(=NC3CC3)SC2)c(C)n1-c1c(C)n(C)n(-c2ccccc2)c1=O ?
HP1b chromo inh: 25%; BAZ2B inh: -11%; G9a inh: inconclusive; L3MBTL1 block: 1%; Sfp PPTase inh: inconclusive; JMJD2A Tudor inh: -6%

What do the screens show for `CCCn1c(CCC(=O)O)nc2cc(S(=O)(=O)N3CCCC3)ccc21`?
HP1b chromo inh: 15%; BAZ2B inh: -17%; G9a inh: 14%[12.7 µM]; Sfp PPTase inh: 23%; JMJD2A Tudor inh: 1%

Results for COC1=CC(=O)C(C2CC(=O)c3c(O)cc(O)cc3O2)=CC1=O (stereo not drawn) ?
HP1b chromo inh: inconclusive; JMJD2A Tudor inh: 79µM*

What do the screens show for `O=C(c1cnccn1)N1CCC[C@@]2(CCN(c3ccncc3)C2)C1`?
G9a inh: 26%[12.7 µM]; Sfp PPTase inh: -14%

Results for Oc1c(C(c2ccccc2Cl)N2CCCC2)ccc2cccnc12 (stereo not drawn) ?
HP1b chromo inh: -35%; BAZ2B inh: 20µM*; G9a inh: 11µM*; L3MBTL1 block: -28%; Sfp PPTase inh: 2%; JMJD2A Tudor inh: 20µM*

What do the screens show for `Nc1cc(C(=O)O)ccc1N1CCCCC1`?
HP1b chromo inh: -21%; BAZ2B inh: inconclusive; G9a inh: inconclusive; L3MBTL1 block: inconclusive; Sfp PPTase inh: 29%; JMJD2A Tudor inh: inconclusive

What do the screens show for `CC(C)COc1cccc(C(=O)N(C)CC(=O)Nc2cccc3ccccc23)c1`?
HP1b chromo inh: 28%; L3MBTL1 block: -2%; JMJD2A Tudor inh: -12%

How did COc1ccc(CCNC(=O)CCCn2c(=O)c3cccn3c3ccc(F)cc32)cc1OC do in these assays?
HP1b chromo inh: 39%; BAZ2B inh: -37%; G9a inh: 2%[59 µM]; JMJD2A Tudor inh: 7%

Results for Cc1cc(C)c(NC(=O)Cn2nnc(-c3ccccc3)n2)c(C)c1 ?
HP1b chromo inh: 8%; BAZ2B inh: -17%; G9a inh: 10%[59 µM]; JMJD2A Tudor inh: -10%

How did CCC(/C=C1\Sc2ccc(OC)cc2N1CCO)=C\c1sc2ccc(OC)cc2[n+]1CCO do in these assays?
HP1b chromo inh: 40µM*; BAZ2B inh: 13µM*; G9a inh: 11µM*; L3MBTL1 block: inconclusive; Sfp PPTase inh: 22µM*; JMJD2A Tudor inh: 22µM*

How did O=C(COc1ccccc1)NNC(=S)NC(=O)c1ccccc1 do in these assays?
HP1b chromo inh: 5%; G9a inh: 2.2µM*; L3MBTL1 block: 2%; Sfp PPTase inh: inconclusive; JMJD2A Tudor inh: 18µM*

How did N#CCSc1ncccc1-c1nc2ccccc2[nH]1 do in these assays?
HP1b chromo inh: 23%; BAZ2B inh: -5%; G9a inh: 9%[59 µM]; L3MBTL1 block: 9%; Sfp PPTase inh: -12%; JMJD2A Tudor inh: -14%

What do the screens show for `COc1ccc(-c2cc(C(=O)Nc3ccc(S(=O)(=O)Nc4ncccn4)cc3)c3ccccc3n2)cc1`?
HP1b chromo inh: 36%; BAZ2B inh: -2%; G9a inh: inconclusive; L3MBTL1 block: 1%; Sfp PPTase inh: 19%; JMJD2A Tudor inh: -11%

Results for CN1CCN(S(=O)(=O)c2ccc(C(F)(F)F)cc2)C(c2ccccc2)C1 (stereo not drawn) ?
HP1b chromo inh: 78%; BAZ2B inh: 1%; G9a inh: 15%[2.33 µM]; L3MBTL1 block: 4%; JMJD2A Tudor inh: 12%

Results for COc1ccc(-c2csc(Nc3cc(C)ccn3)n2)cc1OC ?
HP1b chromo inh: -36%; BAZ2B inh: inconclusive; G9a inh: 40µM*; L3MBTL1 block: -14%; Sfp PPTase inh: -28%; JMJD2A Tudor inh: inconclusive

How did Cc1ccc(C)c(Nc2c([N+](=O)[O-])cc(C(=O)N3CC(=O)Nc4ccccc43)cc2[N+](=O)[O-])c1 do in these assays?
HP1b chromo inh: inconclusive; BAZ2B inh: 25µM*; G9a inh: 18µM*; L3MBTL1 block: -29%; Sfp PPTase inh: -1%; JMJD2A Tudor inh: inconclusive

Results for O=C1CN(Cc2ccccc2)C(=NCc2ccco2)S1 ?
HP1b chromo inh: -14%; BAZ2B inh: inconclusive; G9a inh: -21%[59 µM]; L3MBTL1 block: -6%; Sfp PPTase inh: -11%; JMJD2A Tudor inh: 79µM*

How did COc1ccc(/C=N/N=C2/NC(=O)C(CC(=O)O)S2)cc1OCc1ccc(Cl)cc1 (stereo not drawn) do in these assays?
HP1b chromo inh: 15%; BAZ2B inh: inconclusive; G9a inh: -7%; L3MBTL1 block: -1%; Sfp PPTase inh: -3%; JMJD2A Tudor inh: inconclusive

How did Cc1ccc2nc(-c3ccc(N=Nc4cc(S(=O)(=O)O)c5ccccc5c4O)cc3)sc2c1S(=O)(=O)O do in these assays?
HP1b chromo inh: 14µM*; JMJD2A Tudor inh: 18µM*

What do the screens show for `Cc1cccc(OCCCCCN2CCOCC2)c1C`?
HP1b chromo inh: 13%; BAZ2B inh: 3%; G9a inh: -5%; L3MBTL1 block: -2%; Sfp PPTase inh: 9%; JMJD2A Tudor inh: -14%

What do the screens show for `COc1cccc(OC)c1OCC(C)CNCC1CCCO1` (stereo not drawn)?
HP1b chromo inh: 71µM*; BAZ2B inh: inconclusive; G9a inh: inconclusive; Sfp PPTase inh: -19%; JMJD2A Tudor inh: 3.5µM*

What do the screens show for `COc1cccc(/C=N/NC(=O)c2ccc(COc3ccc(Cl)cc3Cl)o2)c1`?
HP1b chromo inh: 40%; BAZ2B inh: -9%; G9a inh: 43%; L3MBTL1 block: -13%; Sfp PPTase inh: 0.79µM*; JMJD2A Tudor inh: -13%

Results for CCn1cc(CN2CCC(n3nccc3NC(=O)CCOc3ccccc3)CC2)c(C)n1 ?
HP1b chromo inh: 34%; BAZ2B inh: 2%; G9a inh: 45%; Sfp PPTase inh: 11%; JMJD2A Tudor inh: -10%

How did Cc1cc(-c2ccc(C(C)C)c(S(=O)(=O)N3CCN(c4ccccc4)CC3)c2)on1 do in these assays?
HP1b chromo inh: -12%[57 µM]; BAZ2B inh: inconclusive; G9a inh: -17%; Sfp PPTase inh: 6%; JMJD2A Tudor inh: inconclusive

Results for O=C(NCc1ccccn1)c1nn(-c2ccccc2F)nc1CO ?
HP1b chromo inh: -5%; BAZ2B inh: -2%; G9a inh: -14%[59 µM]; JMJD2A Tudor inh: -21%

What do the screens show for `COc1cc2c(cc1OC)C(c1ccccc1[N+](=O)[O-])N(C(C)=O)CC2` (stereo not drawn)?
HP1b chromo inh: 13%; BAZ2B inh: 6%; G9a inh: -2%[0.501 µM]; L3MBTL1 block: -5%[2.29 µM]; Sfp PPTase inh: 45µM*; JMJD2A Tudor inh: -16%

Screening results from PubChem.
